Here are results for 20 compounds from PubChem BioAssay (NCATS).

Results filed as inconclusive are left out. The source made the active and inactive calls. Unless noted, the call rests on the fitted dose curve.
Potency means the concentration at half of the fitted maximal effect.

The first assay in a line: Cell Viability - BJ (AID 421).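 Further: cells exposed to compound for 40 hours at 37 °C before readout.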 Conditions: BJ fibroblast viability, qHTS. The method, boiled down: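 Luminescent ATP signal (CellTiter-Glo, 20 min at room temperature) served as the read-out of viable BJ cells after 40 hours of compound treatment. Responses were scaled between DMSO and 100 uM tamoxifen, and AC50 values were obtained by Hill modeling.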
(In general: qHTS replaces the single test concentration by a dilution series.)
As to `O=C(O)CCCCC1CCSS1` (centres undefined), the Potency is > 92 µM (inactive).

As to `CC(=O)Nc1ccccc1`, the Potency is > 92 µM (inactive).

As to `Cc1c(N(C)C)c(=O)n(-c2ccccc2)n1C`, the Potency was > 92 µM (inactive).

`CC(=O)Nc1cccc(O)c1`: the Potency is > 92 µM (inactive).

In the case of `O=C1C(c2[nH]c3ccccc3c2O)=Nc2ccccc21`, the Potency is > 92 µM (inactive).

For `CC1CC(OC(=O)c2ccccc2O)CC(C)(C)C1` (centres undefined), the Potency is > 92 µM (inactive).

Turning to `CC(=O)OCC(COC(C)=O)OC(C)=O`, the Potency was > 92 µM (inactive).

As for `O=C1c2cccc(O)c2C(=O)c2c(O)cccc21`, the Potency was > 92 µM (inactive).

As for `CCCCCC(N)=O`, the Potency was > 92 µM (inactive).

Turning to `CCCC(O)C(CC)CO` (centres undefined), the Potency is > 92 µM (inactive).

For `FC(F)(F)C(Cl)Br` (centres undefined), the Potency is > 92 µM (inactive).

As to `CCCCCCCC(=O)OCC(COC(=O)CCCCCCC)OC(=O)CCCCCCC`, the Potency was > 92 µM (inactive).

For the compound `CCCCOC(=O)c1ccc(N)cc1`, the Potency was > 92 µM (inactive).

Consider `CC(=O)Nc1ccc(C(=O)O)cc1`, for which the Potency is > 92 µM (inactive).

Take `O=C(c1ccccc1)C(O)c1ccccc1` (centres undefined): the Potency was > 92 µM (inactive).

Take `CCN(CC)C(=O)c1cccc(C)c1`: the Potency was > 92 µM (inactive).

With `COc1ccc(O)cc1`, the Potency is > 92 µM (inactive).

Take `C=CCNC(N)=S`: the Potency is > 92 µM (inactive).

`Nc1ccc(S(=O)(=O)c2ccc(N)cc2)cc1`: the Potency was > 92 µM (inactive).

With `Cc1cc(=O)[nH]c(=S)[nH]1`, the Potency was > 92 µM (inactive).

Another assay can be described thus: Cell Viability - Jurkat (AID 426;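 active means dose-dependent loss of cell ATP signal giving a full or clear fitted curve, ranked by lower potency value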;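 further: cells exposed to compound for 40 hours at 37 °C before ATP read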). Conditions: qHTS. The method, boiled down:
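Jurkat (Clone E6-1) cells, 5000/well in complete medium, exposed to compounds for 40 hr at 37C; intracellular ATP measured by CellTiter-Glo luminescence after 20 min at room temperature. AC50 from Hill fits.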
As for `O=C(O)CCCCC1CCSS1` (centres undefined), the Potency was > 92 µM (inactive).

Consider `CC(=O)Nc1ccccc1`, for which the Potency was > 92 µM (inactive).

Consider `Cc1c(N(C)C)c(=O)n(-c2ccccc2)n1C`, for which the Potency was > 92 µM (inactive).

As to `CC(=O)Nc1cccc(O)c1`, the Potency was > 92 µM (inactive).

`O=C1C(c2[nH]c3ccccc3c2O)=Nc2ccccc21`: the Potency was > 92 µM (inactive).

Turning to `CC1CC(OC(=O)c2ccccc2O)CC(C)(C)C1` (centres undefined), the Potency was > 92 µM (inactive).

Turning to `CC(=O)OCC(COC(C)=O)OC(C)=O`, the Potency was > 92 µM (inactive).

On to `CCCCCC(N)=O`, for which the Potency is > 92 µM (inactive).

As to `CCCC(O)C(CC)CO` (centres undefined), the Potency was > 92 µM (inactive).

For the compound `FC(F)(F)C(Cl)Br` (centres undefined), the Potency is > 92 µM (inactive).

As to `CCCCCCCC(=O)OCC(COC(=O)CCCCCCC)OC(=O)CCCCCCC`, the Potency is > 92 µM (inactive).

Consider `CCCCOC(=O)c1ccc(N)cc1`, for which the Potency was > 92 µM (inactive).

On to `CC(=O)Nc1ccc(C(=O)O)cc1`, for which the Potency is > 92 µM (inactive).

Consider `O=C(c1ccccc1)C(O)c1ccccc1` (centres undefined), for which the Potency was > 92 µM (inactive).

Turning to `CCN(CC)C(=O)c1cccc(C)c1`, the Potency was > 92 µM (inactive).

Turning to `COc1ccc(O)cc1`, the Potency was > 92 µM (inactive).

Take `C=CCNC(N)=S`: the Potency is > 92 µM (inactive).

For the compound `Nc1ccc(S(=O)(=O)c2ccc(N)cc2)cc1`, the Potency was > 92 µM (inactive).

Take `Cc1cc(=O)[nH]c(=S)[nH]1`: the Potency is > 92 µM (inactive).
